Results filed as inconclusive are left out. Where a call stands in place of a potency, no number is given. A number with no mark means an inactive call. Activity calls are given as the source filed them. The call rests on the fitted dose curve.
What follows are molecules tested against Nucleoprotein (Lymphocytic choriomeningitis virus (strain Armstrong)) (UniProt P09992) (assay: qHTS for Inhibitors of the Functional Ribonucleoprotein Complex (vRNP) of Lymphocytic Choriomeningitis Arenaviruses (LCMV): LCMV Primary Screen - GLuc reporter signal (AID 1347086; further: nearly all actives have a fitted effect of over 70% in size)). Details: LCMV minigenome vRNP cell assay, Gaussia luciferase reporter; series mostly up to 57.5 µM; activity change, negative = inhibition: at the top concentration.
Sequence of Nucleoprotein (Lymphocytic choriomeningitis virus (strain Armstrong)) (P09992 whole entry, looked up): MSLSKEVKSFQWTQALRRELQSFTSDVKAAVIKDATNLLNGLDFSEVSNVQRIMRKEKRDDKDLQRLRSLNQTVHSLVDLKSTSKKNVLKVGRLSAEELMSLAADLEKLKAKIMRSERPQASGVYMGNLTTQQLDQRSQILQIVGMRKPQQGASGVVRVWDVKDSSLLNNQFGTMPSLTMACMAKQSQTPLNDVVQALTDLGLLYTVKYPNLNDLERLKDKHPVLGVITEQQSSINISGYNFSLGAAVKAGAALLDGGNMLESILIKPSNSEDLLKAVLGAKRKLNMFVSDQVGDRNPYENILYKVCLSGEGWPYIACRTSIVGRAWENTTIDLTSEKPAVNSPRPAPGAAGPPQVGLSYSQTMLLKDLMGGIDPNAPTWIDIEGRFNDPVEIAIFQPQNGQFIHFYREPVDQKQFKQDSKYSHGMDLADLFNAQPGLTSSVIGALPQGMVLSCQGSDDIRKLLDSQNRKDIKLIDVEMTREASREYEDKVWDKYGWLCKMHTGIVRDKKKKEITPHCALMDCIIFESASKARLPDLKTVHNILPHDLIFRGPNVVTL
For `C=C(c1ccc(C(=O)O)cc1)c1cc2c(cc1C)C(C)(C)CCC2(C)C`, the Potency was “inactive”.
`Cc1[nH]cnc1CN1CCc2c(c3ccccc3n2C)C1=O` was tested, and the “activity change, negative = inhibition” value was -3.61%.
For `O[C@@H](c1cc(C(F)(F)F)nc2c(C(F)(F)F)cccc12)[C@H]1CCCCN1`, the “activity change, negative = inhibition” value was -56.2%.
With `CC(C)Nc1cccnc1N1CCN(C(=O)c2cc3cc(NS(C)(=O)=O)ccc3[nH]2)CC1` the “activity change, negative = inhibition” value was 2.71%.
For `NS(=O)(=O)Cc1noc2ccccc12`, the “activity change, negative = inhibition” value was 15.1%.
For `CNCCc1ccccn1`, the “activity change, negative = inhibition” value was 1.14%.
For `O=C(O)CCNC(=O)c1ccc(N=Nc2ccc(O)c(C(=O)O)c2)cc1`, the Potency was “inactive”.
`COc1ccccc1OCCNCC(O)COc1cccc2[nH]c3ccccc3c12` (centres undefined) was tested, and the Potency was “inactive”.
In the case of `Clc1ccc2c(c1)C(N1CCNCC1)=Nc1ccccc1O2`, the Potency is reported as “inactive”.
For `CC/C=C(\C(=O)N[C@@H]1C(=O)N2C(C(=O)OCOC(=O)C(C)(C)C)=C(COC(N)=O)CS[C@H]12)c1csc(N)n1`, the Potency was “inactive”.
In the case of `COc1cc(Cc2cnc(N)nc2N)cc(OC)c1OC`, the Potency is reported as “inactive”.
`Cc1cn([C@H]2C=C[C@@H](CO)O2)c(=O)[nH]c1=O` was tested, and the Potency was “inactive”.
With `NNc1nncc2ccccc12` the Potency was “inactive”.
With `CCCCN1C[C@H](O)[C@@H](O)[C@H](O)[C@H]1CO` the “activity change, negative = inhibition” value was 8.09%.
With `CC(C)NCC(O)c1ccc(O)c(O)c1` (centres undefined) the Potency was “inactive”.
With `CN(C)CCOC(c1ccc(Cl)cc1)c1ccccn1` (centres undefined) the “activity change, negative = inhibition” value was -14%.
For `CCCCNC(=O)NS(=O)(=O)c1ccc(C)cc1`, the Potency was “inactive”.
`CC[N+](C)(C)c1cccc(O)c1` was tested, and the Potency was “inactive”.
`CC(C)C1CCC(C(=O)N[C@H](Cc2ccccc2)C(=O)O)CC1` (some centres undefined) was tested, and the Potency was “inactive”.

Reference: PubChem BioAssay (NCATS)
